Test results: PubChem BioAssay (Tox21)
Inconclusive results are not listed. Where a call stands in place of a potency, no number is given. Unmarked numbers belong to inactive results. Calls of active or inactive are those of the source. Unless noted, calls come from the whole dose curve; as a rule, active = well fitted curve in the direction sought with a large enough effect in the repeat runs; inconclusive = weak or mixed curves; inactive = no such curve, though single readings can be large; an effect the other way counts as inactive or inconclusive.

Columns and labels:
[1] = qHTS assay to identify small molecule agonists of the RXR signaling pathway - cell viability counter screen (AID 1159529); note: series mostly up to about 77 µM; nearly all actives have a fitted effect of over 50% in size
Summary of the method: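 Cell viability is measured by CellTiter-Glo luminescence, 30 min at room temperature, in wells already read for beta-lactamase. Engineered HEK 293T cells (RXR-alpha-UAS-bla) are dosed 16 hr at 37 C. Tetraoctyl ammonium bromide serves as positive control.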

[2] = qHTS assay to identify small molecule antagonists of the retinoid acid receptor (RAR) signaling pathway - cell viability counter screen (AID 1159551); note: nearly all actives have a fitted effect of over 35% in size
Summary of the method: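 Cytotoxicity counter screen in C3RL4 cells: 6 h compound exposure with 1 uM retinol (final), viability from cellular ATP by luminescence.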

[3] = qHTS assay to identify small molecule antagonists of the retinoic acid receptor (RAR) signaling pathway (AID 1159552; note: nearly all actives have a fitted effect of over 50% in size)
Summary of the method: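 Quantitative HTS in C3RL4 RARE-luciferase reporter cells. Compounds were added with 1 uM (final) retinol; luminescence was read after 6 hr.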

[4] = qHTS assay to identify small molecule agonists of the retinoic acid receptor (RAR) signaling pathway (AID 1159553); note: potency is the fitted concentration of half-maximal effect
Summary of the method: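 Agonist activity was scored in C3RL4 cells bearing a retinoic acid response element luciferase construct. Cells were treated with compounds for 6 hr at 37 C, and luciferase signal was measured as luminescence.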

[5] = qHTS assay to identify small molecule antagonists of the estrogen related receptor (ERR) signaling pathway from Tox21 library - cell viability counter screen (AID 1224834); note: nearly all actives have a fitted effect of over 30% in size
Summary of the method: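 Cytotoxicity of test substances is gauged in the same ERR cells used for the antagonist screen, after 17.5 h of compound treatment at 37 C, by CellTiter-Fluor fluorescence measured after 30 min.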

[6] = target: Luciferin 4-monooxygenase (Photinus pyralis) (UniProt P08659); assay: qHTS assay to identify small molecule inhibitors of firefly luciferase (AID 1224835); note: nearly all actives have a fitted effect of over 25% in size; note: potency is the fitted concentration of half-maximal effect
Chain of Luciferin 4-monooxygenase (Photinus pyralis) (P08659 whole entry, looked up): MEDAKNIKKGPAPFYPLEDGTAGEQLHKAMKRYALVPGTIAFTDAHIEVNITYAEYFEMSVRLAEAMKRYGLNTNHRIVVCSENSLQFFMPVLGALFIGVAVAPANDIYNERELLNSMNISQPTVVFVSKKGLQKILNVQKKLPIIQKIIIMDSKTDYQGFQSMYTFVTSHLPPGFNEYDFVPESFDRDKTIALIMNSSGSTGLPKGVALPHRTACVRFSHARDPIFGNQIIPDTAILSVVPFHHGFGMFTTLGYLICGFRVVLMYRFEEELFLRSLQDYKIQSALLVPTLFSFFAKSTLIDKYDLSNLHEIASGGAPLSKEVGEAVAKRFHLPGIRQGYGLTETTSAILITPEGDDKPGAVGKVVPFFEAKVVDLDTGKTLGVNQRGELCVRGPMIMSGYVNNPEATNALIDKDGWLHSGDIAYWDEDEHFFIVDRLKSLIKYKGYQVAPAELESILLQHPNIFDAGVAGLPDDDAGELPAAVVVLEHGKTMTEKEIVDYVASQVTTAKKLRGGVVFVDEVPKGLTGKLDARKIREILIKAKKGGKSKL
Summary of the method: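 Quantitative HTS format; KM concentrations of both substrates. Purified P. pyralis FLuc activity quantified from luminescence images.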

[7] = qHTS assay to identify small molecule agonists of the constitutive androstane receptor (CAR) signaling pathway - cell viability counter screen (AID 1224836); note: series mostly up to about 92 µM; nearly all actives have a fitted effect of over 45% in size
Summary of the method: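 Counter screen multiplexed with the CAR reporter readout: HepG2 cells co-transfected with hCAR and the CYP2B6-2.2kb construct receive a 15-concentration compound series and 0.75 uM PK11195 (final), then CellTiter-Fluor fluorescence is read after 23 h.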

[8] = qHTS assay to identify small molecule antagonists of the constitutive androstane receptor (CAR) signaling pathway - cell viability counter screen (AID 1224837); note: series mostly up to about 92 µM; nearly all actives have a fitted effect of over 45% in size
Summary of the method: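 Multiplexed cytotoxicity read-out for the CAR antagonist screen: double-stable HepG2-CYP2B6-hCAR cells co-treated with 50 nM CITCO (final) and compound over 15 concentrations, incubated 23 hr, then assessed by CellTiter-Fluor fluorescence.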

[9] = target: Nuclear receptor subfamily 1 group I member 3 (Homo sapiens) (UniProt Q14994); assay: qHTS assay to identify small molecule antagonists of the constitutive androstane receptor (CAR) signaling pathway (AID 1224838); note: nearly all actives have a fitted effect of over 40% in size
Chain of Nuclear receptor subfamily 1 group I member 3 (Homo sapiens) (Q14994 whole entry, looked up): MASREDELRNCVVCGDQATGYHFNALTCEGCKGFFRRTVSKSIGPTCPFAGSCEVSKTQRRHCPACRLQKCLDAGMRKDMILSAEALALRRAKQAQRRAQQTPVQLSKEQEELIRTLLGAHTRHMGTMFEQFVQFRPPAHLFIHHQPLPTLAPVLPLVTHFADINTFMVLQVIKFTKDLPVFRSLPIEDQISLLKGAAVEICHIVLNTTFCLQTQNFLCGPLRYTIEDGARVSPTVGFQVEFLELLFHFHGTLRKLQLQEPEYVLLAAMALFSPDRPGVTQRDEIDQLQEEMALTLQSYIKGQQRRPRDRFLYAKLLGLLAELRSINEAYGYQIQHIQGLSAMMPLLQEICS
Summary of the method: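 Compounds were titrated across 15 concentrations onto HepG2 cells double-stably expressing hCAR and a CYP2B6-2.2kb reporter, together with 50 nM CITCO (final). After 24 h at 37 C, luciferase activity was measured by luminescence.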

[10] = qHTS assay to identify small molecule antagonists of the estrogen related receptor signaling pathway with the pleiotropic PPARgamma coactivator (PGC) from Tox21 10K library - cell viability counter screen (AID 1224840; active = well fitted cell-killing curve with a large enough effect in the repeat runs, not every such curve was filed as active; note: nearly all actives have a fitted effect of over 40% in size)
Summary of the method: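 Step one, plate 2,000 PGC/ERR cells per well; step two, incubate 6 h at 37 C/5% CO2; step three, pin-transfer compounds; step four, incubate 17.5 h; step five, add CellTiter-Fluor and read fluorescence after 30 min.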

[11] = qHTS assay to identify small molecule agonists of the estrogen related receptor signaling pathway with the pleiotropic PPARgamma coactivator (PGC) from Tox21 10K library (AID 1224842); note: nearly all actives have a fitted effect of over 15% in size
Summary of the method: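 PGC/ERR reporter cells (NTP line) were seeded 2,000 per well, rested 6 h at 37 C/5% CO2, then pin-dosed with compounds in DMSO for 18 h at 37 C; luciferase read by One-Glo luminescence after 30 min at room temperature.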

[12] = target: Nuclear receptor subfamily 1 group I member 3 (Homo sapiens) (UniProt Q14994); assay: qHTS assay to identify small molecule agonists of the constitutive androstane receptor (CAR) signaling pathway (AID 1224839); note: series mostly up to about 92 µM; nearly all actives have a fitted effect of over 15% in size
Summary of the method: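 A 15-concentration quantitative screen uses HepG2 cells co-transfected stably with human CAR and CYP2B6-2.2kb reporter. Treatment lasts 24 h with 0.75 uM PK11195 final present; ONE-Glo luminescence is the signal.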

SMILES | Potency [1] | outcome [2] | outcome [3] | Potency [4] | Potency [5] | Potency [6] | Potency [7] | Potency [8] | Potency [9] | Potency [10] | Potency [11] | Potency [12]
N#Cc1ccc(CC(=O)c2cccc(C(F)(F)F)c2)cc1 | inactive | inactive | inactive | inactive | inactive | inactive | inactive | inactive | inactive | inactive | inactive | –
CC(=O)CC/C=C(\C)CC/C=C(\C)CC/C=C(\C)CCC=C(C)C | inactive | inactive | inactive | inactive | inactive | inactive | inactive | inactive | inactive | inactive | – | –
CC(C(=O)O)c1ccc2c(c1)Cc1cccnc1O2 (configuration not stated) | inactive | inactive | inactive | inactive | inactive | inactive | inactive | inactive | – | inactive | – | –
O=C(O)c1ccccc1[N+](=O)[O-] | inactive | inactive | inactive | inactive | inactive | inactive | inactive | inactive | – | inactive | – | –
Cc1c(Cl)cccc1Nc1ccccc1C(=O)O | inactive | inactive | inactive | inactive | inactive | inactive | inactive | inactive | inactive | inactive | – | inactive
CC(C)Cc1nccs1 | inactive | inactive | inactive | inactive | inactive | inactive | inactive | inactive | inactive | inactive | – | –
CC(C)(O)C(=O)O | inactive | inactive | inactive | inactive | inactive | inactive | inactive | inactive | inactive | inactive | – | –
CC(C)=CCC/C(C)=C/C=N/O | inactive | inactive | inactive | inactive | inactive | inactive | inactive | inactive | inactive | inactive | – | –
Cc1ccc2ccccc2c1[N+](=O)[O-] | inactive | inactive | inactive | inactive | inactive | inactive | inactive | inactive | inactive | inactive | – | –
CCCC(=O)OCCC(C)C | inactive | inactive | inactive | inactive | inactive | inactive | inactive | inactive | – | inactive | – | –
CCCCOC(=O)C(C)Oc1ccc(Oc2ccc(C(F)(F)F)cn2)cc1 (configuration not stated) | inactive | inactive | inactive | inactive | inactive | inactive | inactive | inactive | – | inactive | – | inactive
Clc1ccccc1-c1nc(-c2ccncc2)no1 | inactive | inactive | inactive | 2.11 µM (active) | inactive | 2.75 µM (active) | inactive | inactive | – | inactive | – | –
CCCOC(C)=O | inactive | inactive | inactive | inactive | inactive | inactive | inactive | inactive | – | inactive | – | inactive
CC(C)(C)N | inactive | inactive | inactive | inactive | inactive | inactive | inactive | inactive | inactive | inactive | – | –
O=[N+]([O-])c1ccccc1CCO | inactive | inactive | inactive | inactive | inactive | inactive | inactive | inactive | – | inactive | – | –
C(/C=C/C=C/Nc1ccccc1)=Nc1ccccc1 | inactive | inactive | inactive | inactive | inactive | inactive | inactive | inactive | – | inactive | – | –
C/C=C1\[C@H]2C=C(C)C[C@]1(N)c1ccc(=O)[nH]c1C2 | inactive | inactive | inactive | inactive | inactive | inactive | inactive | inactive | inactive | inactive | – | –
CCCCCCCCC(=O)OCC(C)OC(=O)CCCCCCCC (configuration not stated) | inactive | inactive | inactive | inactive | inactive | inactive | inactive | inactive | inactive | inactive | – | inactive
CCOCCn1c(N2CCCN(C)CC2)nc2ccccc21 | inactive | inactive | inactive | inactive | inactive | inactive | inactive | inactive | – | inactive | – | –
O=C(O)c1cc(C(=O)O)cc([N+](=O)[O-])c1 | inactive | inactive | inactive | inactive | inactive | inactive | inactive | inactive | – | inactive | – | inactive
NC(=O)c1cc[n+](CC2=C(C(=O)[O-])N3C(=O)[C@@H](NC(=O)Cc4cccs4)[C@H]3SC2)cc1 | inactive | inactive | inactive | inactive | inactive | inactive | inactive | inactive | – | inactive | – | inactive
CCC(C(=O)O)c1ccc(N2Cc3ccccc3C2=O)cc1 (configuration not stated) | inactive | inactive | inactive | 3.76 µM (active) | inactive | 9.77 µM (active) | inactive | inactive | inactive | inactive | – | –
CCC(C)CCCC(C)(C)O (configuration not stated) | inactive | inactive | inactive | inactive | inactive | inactive | inactive | inactive | – | inactive | – | –
CC(C)=CCCC(C)C=O (configuration not stated) | inactive | inactive | inactive | inactive | inactive | inactive | inactive | inactive | inactive | inactive | – | inactive
CC(CCl)OC(C)CCl (configuration not stated) | inactive | inactive | inactive | inactive | inactive | inactive | inactive | inactive | inactive | inactive | – | inactive
